From PubChem BioAssay (NCATS)
Inconclusive results are not listed. The source made the active and inactive calls. The call rests on the fitted dose curve; in most records, active means well fitted curve in the direction sought with a large enough effect; inconclusive means small, poorly fitted or top-dose-only effect, or another doubt; inactive means no such curve, though single readings can be large; an effect the other way counts as inactive or inconclusive.

How the values were obtained:
[1] = qHTS for Hypoxia signaling pathway (HIF-1) antagonists against the NCATS CANVASS Library (AID 1347374);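 further: HRE-bla ME-180 cells stimulated with cobalt chloride to stabilize HIF-1alpha; series mostly up to about 38 µM; nearly all actives have a fitted effect of over 60% in size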
Procedure, shortened: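 HRE-bla ME-180 cells in medium with 0.5% dialyzed FBS received compounds (11-point series) plus CoCl2 (60 uM addition stock) for 17 hrs at 37C. Beta-lactamase activity read with CCF4 (405 nm ex, 460/530 nm em); CellTiter-Glo viability measured in same wells.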

[2] = qHTS for Hypoxia signaling pathway (HIF-1) agonists against the NCATS CANVASS Library (AID 1347375)
Excerpt: Natural products and their derivatives continue to be wellsprings of nascent therapeutic potential. However, many laboratories have limited resources for biological evaluation, leaving their previously isolated or synthesized compounds largely or completely untested. To address this issue, the Canvass library of natural products was assembled (https://tripod.nih.gov/canvass), in collaboration with academic and industry researchers, for quantitative high-throughput screening (qHTS) across a diverse set of cell-based and biochemical assays. The pure (>85% purity by liquid chromatography/mass spectrometry [LC/MS]) Canvass library of 346 natural products were submitted by 45 academic laboratories and companies around the world. We collected pure natural products to circumvent deconvolution and structure elucidation due to time and resource limitations. The library was formatted into 1536-well plates and evaluated in 50 qHTS (in an 11-pnt concentration series) bioassays with broad scope of disease-relevant mechanisms. The resulting data set from 50 different assays was then systematically analyzed to identify overall trends and specific natural products with interesting biological activities. […] The compounds were also tested for auto fluorescence that may interfere with the biological target readout resulting in potential false positives and/or negatives. […]

[3] = 10-beta competent E. coli microbial cell viability qHTS against the NCATS CANVASS Library (AID 1347376); further: series mostly up to about 46 µM
Procedure, shortened: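 E. coli 10-beta, 0.2 OD; cpds 11-pt; o/n 37C, 5% CO2; BacTiter-Glo 20 min RT; luminescence (ATP) = viable cells. Daunomycin ctrl.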

[4] = DH5-alpha competent E. coli microbial cell viability qHTS against the NCATS CANVASS Library (AID 1347377)
Procedure, shortened: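 qHTS, 11-pt; E. coli DH5-alpha, 0.2 OD; o/n 37C/5% CO2; BacTiter-Glo, 20 min RT; luminescence.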

[5] = qHTS for H2AX Agonists against the NCATS CANVASS Library (AID 1347378);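 further: phospho-H2AX S139 level in CHO-K1 lysates by TR-FRET emission ratio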
Excerpt: Natural products and their derivatives continue to be wellsprings of nascent therapeutic potential. However, many laboratories have limited resources for biological evaluation, leaving their previously isolated or synthesized compounds largely or completely untested. To address this issue, the Canvass library of natural products was assembled (https://tripod.nih.gov/canvass), in collaboration with academic and industry researchers, for quantitative high-throughput screening (qHTS) across a diverse set of cell-based and biochemical assays. The pure (>85% purity by liquid chromatography/mass spectrometry [LC/MS]) Canvass library of 346 natural products were submitted by 45 academic laboratories and companies around the world. We collected pure natural products to circumvent deconvolution and structure elucidation due to time and resource limitations. The library was formatted into 1536-well plates and evaluated in 50 qHTS (in an 11-pnt concentration series) bioassays with broad scope of disease-relevant mechanisms. The resulting data set from 50 different assays was then systematically analyzed to identify overall trends and specific natural products with interesting biological activities. […] It is based on time resolved fluorescence resonance energy transfer (TR-FRET). […] The results were expressed as the ratio of 665/615 nm emissions. […]

[6] = qHTS for Inflammasome Signaling Inhibitors: IL-1-beta AlphaLISA screen against the NCATS CANVASS Library (AID 1347379); conditions: outcome: dose series up to 57.5 µM;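 further: human THP-1 cells primed with LPS then triggered with ATP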
Procedure, shortened: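 THP-1 cells pretreated 1 hr with compound (up to 57.5 uM final), then stimulated with LPS (250 ng/mL final) and ATP (1.25 mM final). Secreted IL-1B measured by AlphaLISA after 16 hr; glyburide as positive control.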

[7] = Inflammasome Signaling qHTS Counterscreen: IL-1-beta AlphaLISA counterscreen against the NCATS CANVASS Library (AID 1347381);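 further: cell-free check with purified IL-1β in medium and no THP-1 cells; series mostly up to about 57 µM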
Excerpt: Natural products and their derivatives continue to be wellsprings of nascent therapeutic potential. However, many laboratories have limited resources for biological evaluation, leaving their previously isolated or synthesized compounds largely or completely untested. To address this issue, the Canvass library of natural products was assembled (https://tripod.nih.gov/canvass), in collaboration with academic and industry researchers, for quantitative high-throughput screening (qHTS) across a diverse set of cell-based and biochemical assays. The pure (>85% purity by liquid chromatography/mass spectrometry [LC/MS]) Canvass library of 346 natural products were submitted by 45 academic laboratories and companies around the world. We collected pure natural products to circumvent deconvolution and structure elucidation due to time and resource limitations. The library was formatted into 1536-well plates and evaluated in 50 qHTS (in an 11-pnt concentration series) bioassays with broad scope of disease-relevant mechanisms. The resulting data set from 50 different assays was then systematically analyzed to identify overall trends and specific natural products with interesting biological activities. […]
IL-1-beta-counterscreen qHTS protocol: 1. […] The AlphaLISA signal was read by the EnVision plate reader (PerkinElmer) using a 680 nm excitation and 615 nm emission filters.

[8] = Cytotoxicity qHTS for assessment of Hepg2 cells membrane integrity screened against the NCATS CANVASS Library (AID 1347387)
Procedure, shortened: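 qHTS, 11-pt conc. series, 0.59 nM - 46 uM final; HepG2 2000 cells/well, overnight attachment; 5 hr compound exposure 37C/5% CO2; CytoTox-ONE, 10 min RT; fluorescence ex560/em590 = LDH from damaged membranes.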

[9] = qHTS for Activators of p53 Stress Response Pathway screened against the NCATS CANVASS Library (AID 1347388)
Procedure, shortened: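 p53RE-bla HCT-116 cells (4000/well) were pre-incubated for 5 h, then treated with compound (11 points) for 16 h at 37C. After 2 h with CCF4, the 460/530 nm ratio gave reporter activation; CellTiter-Glo measured viability.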

[10] = qHTS for Antimalaria activity screened against the NCATS CANVASS Library (AID 1347380);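 further: Plasmodium falciparum strain Dd2 asexual parasites grown in red blood cells; series mostly up to about 29 µM; nearly all actives have a fitted effect of over 40% in size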
Procedure, shortened: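 Dd2 strain, infected erythrocytes 2.5% Hct final / 0.3% parasitemia. 11-pt qHTS titration, 72 h, 37C, 5% O2, 5% CO2. Lysis buffer + SYBR Green, 18 h, fluorescence 485/535 nm.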

Measured: outcome

C/C=C/C=C/C(CC(=O)O)Nc1ccc(C=O)cc1 (configuration not stated)
inactive: [1] | [2] | [3] | [4] | [5] | [6] | [7] | [8] | [9]

CC1=C2C(=O)O[C@@H](c3ccoc3)[C@]2(C)CCC1
inactive: [3] | [4] | [5] | [6] | [10] | [7] | [8] | [9]
